Potency and affinity values are given separately. Activity calls are given as the source filed them.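 How the source made its calls: active means compounds lowering cell ATP signal with a fitted half-effect dose at most twice the top valid dose; inconclusive means flat curve with 30 to 70% signal loss, or bad fit; inactive means wrong direction, flat within 30%, or weaker than limit.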

The test in a line: HEK293 cell cytotoxicity, dose response, cytotoxicity control, cherry-picks, set 5 (AID 1053117).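 Further: more negative means greater loss of ATP signal and more cytotoxicity.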 To be noted: HEK293T viability, CellTiter-Glo ATP luminescence, 72 h; series mostly up to 26 µM. On the technique in general: Cellular ATP, detected with luciferase, serves as a proxy for viable cell number.

Take `Cc1ccc(N(CC(=O)NCc2ccco2)S(=O)(=O)c2ccccc2)cc1`: the result was inactive.

Consider `O=C(Nc1nc(-c2ccncc2)cs1)C1COc2ccccc2O1` (centres undefined), for which the compound was called inactive.

For the compound `Nc1c(C(=O)NCc2ccco2)nnn1Cc1ccccc1`, the compound was classed as inactive. In the case of `N#C[C@@H]1[C@@H](c2ccccc2C2=CCCCC2)[C@@H](CO)N1S(=O)(=O)c1ccccc1`, the result was inactive. The result for `COc1ccc([N+](=O)[O-])cc1NS(=O)(=O)c1ccc(C(=O)N2CCCC2)cc1` reads “inactive”. Regarding `C[C@@H]1CN([C@@H](C)CO)C(=O)c2cc(-c3ccccc3)cnc2O[C@H]1CN(C)C(=O)c1cccc(F)c1`, the compound was called inactive. As to `C[C@@H]1CN([C@H](C)CO)C(=O)c2cc(-c3ccccc3)cnc2O[C@@H]1CN(C)Cc1ccccc1`, the result was inactive. For `COC(=O)C[C@H]1CC[C@H]2[C@@H](COc3ccc(NC(=O)Cc4cccs4)cc3C(=O)N2C)O1`, the result was inactive. Take `C[C@H](O)C#Cc1ccc2c(c1)O[C@@H](CN(C)C)[C@H](C)CN([C@H](C)CO)S2(=O)=O`: the compound was classed as inactive. As for `C[C@H]1CN([C@@H](C)CO)C(=O)c2cc(-c3ccccc3)cnc2O[C@H]1CN(C)Cc1ccccc1`, the result was inactive.

`Cc1ccccc1S(=O)(=O)N1CC[C@H]2[C@H](CO)Nc3ccc(-c4ccc(C#N)cc4)cc3[C@H]21`: the call was inactive. With `N#C[C@@H]1[C@@H](c2ccccc2C2=CCCCC2)[C@H](CO)N1S(=O)(=O)c1ccccc1`, the call was inactive. In the case of `Cc1oc2ccc(O)cc2c1C(=O)c1ccc(Br)cc1`, the result was inactive.

For `CC(C)(C)[S@@](=O)N1Cc2cc(C(=O)NCc3ccccc3F)nc(-c3cccc(-c4cncnc4)c3)c2[C@H]1CCO`, the outcome was inactive.

These data come from PubChem BioAssay AID1053117 (Broad Institute, 2014).
